# Data from ChEMBL document CHEMBL2218924, “A broad activity screen in support of a chemogenomic map for kinase signalling research and drug discovery” (Biochem J, 2013).
# Experiments:
# [1] = target: MAP kinase-activated protein kinase 2 (Homo sapiens) (UniProt P49137); conditions: at 10 µM
# [2] = target: MAP kinase-activated protein kinase 3 (Homo sapiens) (UniProt Q16644); conditions: at 10 µM
# [3] = target: Serine/threonine-protein kinase MARK1 (Homo sapiens) (UniProt Q9P0L2); conditions: at 1 µM
# [4] = target: Serine/threonine-protein kinase MARK1 (Homo sapiens) (UniProt Q9P0L2); conditions: at 10 µM
# [5] = target: Dual specificity mitogen-activated protein kinase kinase 1 (Homo sapiens) (UniProt Q02750); conditions: at 1 µM
# [6] = target: Dual specificity mitogen-activated protein kinase kinase 1 (Homo sapiens) (UniProt Q02750); conditions: at 10 µM
# [7] = target: Maternal embryonic leucine zipper kinase (Homo sapiens) (UniProt Q14680); conditions: at 1 µM
# [8] = target: Maternal embryonic leucine zipper kinase (Homo sapiens) (UniProt Q14680); conditions: at 10 µM
# [9] = target: Misshapen-like kinase 1 (Homo sapiens) (UniProt Q8N4C8); conditions: at 1 µM
# [10] = target: Misshapen-like kinase 1 (Homo sapiens) (UniProt Q8N4C8); conditions: at 10 µM
# [11] = target: T1, Dual specificity mitogen-activated protein kinase kinase 6 (Homo sapiens) (UniProt P52564); conditions: at 1 µM
# T1 sequence (whole entry): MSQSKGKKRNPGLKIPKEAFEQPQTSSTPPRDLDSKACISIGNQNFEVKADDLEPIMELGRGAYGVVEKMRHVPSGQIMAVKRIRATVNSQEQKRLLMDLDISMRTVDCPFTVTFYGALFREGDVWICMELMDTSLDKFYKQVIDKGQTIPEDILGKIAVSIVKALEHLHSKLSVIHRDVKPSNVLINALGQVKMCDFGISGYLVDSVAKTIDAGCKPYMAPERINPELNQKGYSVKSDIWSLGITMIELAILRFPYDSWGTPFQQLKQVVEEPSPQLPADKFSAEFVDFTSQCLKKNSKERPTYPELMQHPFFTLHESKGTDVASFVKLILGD
# [12] = target: T1, Dual specificity mitogen-activated protein kinase kinase 6 (Homo sapiens); conditions: at 10 µM
# [13] = target: T2, Dual specificity mitogen-activated protein kinase kinase 7 (Homo sapiens) (UniProt O14733); conditions: at 1 µM
# T2 sequence (whole entry): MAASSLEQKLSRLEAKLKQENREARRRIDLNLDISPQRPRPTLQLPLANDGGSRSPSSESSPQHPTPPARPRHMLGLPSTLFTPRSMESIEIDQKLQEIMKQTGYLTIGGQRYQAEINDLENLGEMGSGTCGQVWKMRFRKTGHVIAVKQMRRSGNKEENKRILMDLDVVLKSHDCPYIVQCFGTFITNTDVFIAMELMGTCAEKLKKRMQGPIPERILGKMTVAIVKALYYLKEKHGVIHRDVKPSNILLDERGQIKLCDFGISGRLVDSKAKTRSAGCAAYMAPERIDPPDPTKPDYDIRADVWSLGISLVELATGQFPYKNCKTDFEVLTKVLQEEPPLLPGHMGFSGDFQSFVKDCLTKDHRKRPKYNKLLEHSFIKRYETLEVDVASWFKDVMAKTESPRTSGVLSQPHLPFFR
# [14] = target: T2, Dual specificity mitogen-activated protein kinase kinase 7 (Homo sapiens); conditions: at 10 µM
# [15] = target: Myosin light chain kinase, smooth muscle (Homo sapiens) (UniProt Q15746); conditions: at 1 µM
# [16] = target: Myosin light chain kinase, smooth muscle (Homo sapiens) (UniProt Q15746); conditions: at 10 µM
# [17] = target: Mitogen-activated protein kinase kinase kinase 9 (Homo sapiens) (UniProt P80192); conditions: at 1 µM
# [18] = target: Mitogen-activated protein kinase kinase kinase 9 (Homo sapiens) (UniProt P80192); conditions: at 10 µM
# [19] = target: Serine/threonine-protein kinase MRCK alpha (Homo sapiens) (UniProt Q5VT25); conditions: at 1 µM
# [20] = target: Serine/threonine-protein kinase MRCK alpha (Homo sapiens) (UniProt Q5VT25); conditions: at 10 µM
# MAP kinase-activated protein kinase 3 (Homo sapiens), sequence (Q16644 whole entry, looked up): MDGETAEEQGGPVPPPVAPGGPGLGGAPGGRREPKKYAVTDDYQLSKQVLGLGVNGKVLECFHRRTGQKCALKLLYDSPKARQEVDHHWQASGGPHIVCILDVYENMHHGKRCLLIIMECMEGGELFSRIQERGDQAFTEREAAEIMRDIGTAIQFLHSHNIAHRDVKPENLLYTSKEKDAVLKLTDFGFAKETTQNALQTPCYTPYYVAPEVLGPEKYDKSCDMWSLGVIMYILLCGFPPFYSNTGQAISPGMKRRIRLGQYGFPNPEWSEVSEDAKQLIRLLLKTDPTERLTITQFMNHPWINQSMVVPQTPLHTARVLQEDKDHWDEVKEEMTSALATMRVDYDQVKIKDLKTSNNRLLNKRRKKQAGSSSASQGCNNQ
# Mitogen-activated protein kinase kinase kinase 9 (Homo sapiens), sequence (P80192 whole entry, looked up): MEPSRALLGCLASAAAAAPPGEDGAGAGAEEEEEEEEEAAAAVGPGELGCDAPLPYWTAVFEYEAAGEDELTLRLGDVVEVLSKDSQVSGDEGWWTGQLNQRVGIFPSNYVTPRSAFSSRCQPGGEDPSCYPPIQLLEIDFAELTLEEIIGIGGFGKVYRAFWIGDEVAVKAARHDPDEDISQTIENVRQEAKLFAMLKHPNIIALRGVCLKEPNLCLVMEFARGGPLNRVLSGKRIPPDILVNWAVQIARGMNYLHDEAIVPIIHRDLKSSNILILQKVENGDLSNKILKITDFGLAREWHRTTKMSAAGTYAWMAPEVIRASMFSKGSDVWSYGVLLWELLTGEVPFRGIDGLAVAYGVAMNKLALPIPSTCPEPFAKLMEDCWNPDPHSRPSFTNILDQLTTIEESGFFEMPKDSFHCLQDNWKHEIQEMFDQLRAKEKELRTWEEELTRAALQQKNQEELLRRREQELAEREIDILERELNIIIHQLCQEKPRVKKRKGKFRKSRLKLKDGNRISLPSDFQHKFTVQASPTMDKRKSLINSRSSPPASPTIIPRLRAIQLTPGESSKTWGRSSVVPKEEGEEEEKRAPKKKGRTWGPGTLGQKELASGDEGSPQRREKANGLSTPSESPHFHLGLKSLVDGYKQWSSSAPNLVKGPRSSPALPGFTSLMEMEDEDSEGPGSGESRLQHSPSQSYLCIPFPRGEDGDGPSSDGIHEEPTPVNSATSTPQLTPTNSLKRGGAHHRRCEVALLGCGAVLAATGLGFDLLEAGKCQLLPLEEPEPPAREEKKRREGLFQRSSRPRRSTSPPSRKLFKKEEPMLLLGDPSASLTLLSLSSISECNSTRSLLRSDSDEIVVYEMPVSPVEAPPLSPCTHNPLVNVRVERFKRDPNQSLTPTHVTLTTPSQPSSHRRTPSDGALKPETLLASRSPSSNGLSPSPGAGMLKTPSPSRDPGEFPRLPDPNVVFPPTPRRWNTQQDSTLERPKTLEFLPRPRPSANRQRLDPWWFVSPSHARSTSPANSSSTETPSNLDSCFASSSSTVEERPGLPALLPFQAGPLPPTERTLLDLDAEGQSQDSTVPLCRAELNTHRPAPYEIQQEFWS
# Myosin light chain kinase, smooth muscle (Homo sapiens), sequence (Q15746 whole entry): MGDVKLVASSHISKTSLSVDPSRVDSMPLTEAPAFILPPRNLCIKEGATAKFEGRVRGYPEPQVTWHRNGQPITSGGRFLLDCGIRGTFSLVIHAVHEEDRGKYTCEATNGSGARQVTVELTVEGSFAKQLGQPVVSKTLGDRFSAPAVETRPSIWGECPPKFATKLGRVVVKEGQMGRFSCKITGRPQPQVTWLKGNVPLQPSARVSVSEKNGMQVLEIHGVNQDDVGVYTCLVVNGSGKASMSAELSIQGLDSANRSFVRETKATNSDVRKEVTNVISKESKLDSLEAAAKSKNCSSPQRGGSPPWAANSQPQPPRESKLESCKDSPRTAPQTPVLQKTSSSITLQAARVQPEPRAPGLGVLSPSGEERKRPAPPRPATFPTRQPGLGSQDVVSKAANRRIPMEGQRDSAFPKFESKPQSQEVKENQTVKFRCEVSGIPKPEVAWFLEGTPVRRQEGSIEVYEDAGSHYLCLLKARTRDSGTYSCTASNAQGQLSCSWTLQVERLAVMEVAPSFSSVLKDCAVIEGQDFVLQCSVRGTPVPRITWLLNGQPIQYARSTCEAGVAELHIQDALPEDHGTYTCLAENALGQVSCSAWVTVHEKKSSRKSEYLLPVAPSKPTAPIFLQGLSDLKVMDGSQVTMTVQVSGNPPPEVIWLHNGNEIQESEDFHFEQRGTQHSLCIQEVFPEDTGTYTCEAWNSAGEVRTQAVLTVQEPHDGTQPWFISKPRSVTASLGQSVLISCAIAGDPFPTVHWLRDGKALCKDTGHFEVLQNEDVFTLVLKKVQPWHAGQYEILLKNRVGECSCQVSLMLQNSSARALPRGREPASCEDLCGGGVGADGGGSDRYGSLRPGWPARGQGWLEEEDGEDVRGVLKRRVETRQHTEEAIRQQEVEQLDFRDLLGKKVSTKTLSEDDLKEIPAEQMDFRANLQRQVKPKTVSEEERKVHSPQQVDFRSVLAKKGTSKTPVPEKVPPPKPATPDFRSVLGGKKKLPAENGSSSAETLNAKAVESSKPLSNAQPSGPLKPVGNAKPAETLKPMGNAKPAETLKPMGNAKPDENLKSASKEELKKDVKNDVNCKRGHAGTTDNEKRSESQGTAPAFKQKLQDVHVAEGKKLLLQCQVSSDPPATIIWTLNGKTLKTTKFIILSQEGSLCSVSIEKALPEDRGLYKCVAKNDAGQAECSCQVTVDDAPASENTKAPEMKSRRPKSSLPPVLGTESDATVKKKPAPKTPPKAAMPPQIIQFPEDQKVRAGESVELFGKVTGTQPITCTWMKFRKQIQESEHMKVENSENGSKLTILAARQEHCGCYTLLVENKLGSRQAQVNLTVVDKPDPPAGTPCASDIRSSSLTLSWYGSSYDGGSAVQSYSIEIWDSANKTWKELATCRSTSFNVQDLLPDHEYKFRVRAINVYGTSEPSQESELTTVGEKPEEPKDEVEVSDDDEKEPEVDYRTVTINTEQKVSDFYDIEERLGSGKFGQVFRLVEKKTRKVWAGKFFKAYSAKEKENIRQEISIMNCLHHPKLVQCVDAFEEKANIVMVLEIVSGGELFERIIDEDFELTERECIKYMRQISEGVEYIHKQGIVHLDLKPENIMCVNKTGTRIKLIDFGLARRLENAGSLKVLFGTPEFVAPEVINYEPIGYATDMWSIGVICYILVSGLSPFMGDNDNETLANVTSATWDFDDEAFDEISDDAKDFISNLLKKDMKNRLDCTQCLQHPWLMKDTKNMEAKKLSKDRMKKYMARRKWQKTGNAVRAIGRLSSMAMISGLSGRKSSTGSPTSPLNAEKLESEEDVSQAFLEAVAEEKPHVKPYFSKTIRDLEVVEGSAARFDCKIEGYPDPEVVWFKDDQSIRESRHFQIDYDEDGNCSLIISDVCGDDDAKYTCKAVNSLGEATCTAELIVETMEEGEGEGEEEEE
# Serine/threonine-protein kinase MRCK alpha (Homo sapiens), sequence (Q5VT25 whole entry): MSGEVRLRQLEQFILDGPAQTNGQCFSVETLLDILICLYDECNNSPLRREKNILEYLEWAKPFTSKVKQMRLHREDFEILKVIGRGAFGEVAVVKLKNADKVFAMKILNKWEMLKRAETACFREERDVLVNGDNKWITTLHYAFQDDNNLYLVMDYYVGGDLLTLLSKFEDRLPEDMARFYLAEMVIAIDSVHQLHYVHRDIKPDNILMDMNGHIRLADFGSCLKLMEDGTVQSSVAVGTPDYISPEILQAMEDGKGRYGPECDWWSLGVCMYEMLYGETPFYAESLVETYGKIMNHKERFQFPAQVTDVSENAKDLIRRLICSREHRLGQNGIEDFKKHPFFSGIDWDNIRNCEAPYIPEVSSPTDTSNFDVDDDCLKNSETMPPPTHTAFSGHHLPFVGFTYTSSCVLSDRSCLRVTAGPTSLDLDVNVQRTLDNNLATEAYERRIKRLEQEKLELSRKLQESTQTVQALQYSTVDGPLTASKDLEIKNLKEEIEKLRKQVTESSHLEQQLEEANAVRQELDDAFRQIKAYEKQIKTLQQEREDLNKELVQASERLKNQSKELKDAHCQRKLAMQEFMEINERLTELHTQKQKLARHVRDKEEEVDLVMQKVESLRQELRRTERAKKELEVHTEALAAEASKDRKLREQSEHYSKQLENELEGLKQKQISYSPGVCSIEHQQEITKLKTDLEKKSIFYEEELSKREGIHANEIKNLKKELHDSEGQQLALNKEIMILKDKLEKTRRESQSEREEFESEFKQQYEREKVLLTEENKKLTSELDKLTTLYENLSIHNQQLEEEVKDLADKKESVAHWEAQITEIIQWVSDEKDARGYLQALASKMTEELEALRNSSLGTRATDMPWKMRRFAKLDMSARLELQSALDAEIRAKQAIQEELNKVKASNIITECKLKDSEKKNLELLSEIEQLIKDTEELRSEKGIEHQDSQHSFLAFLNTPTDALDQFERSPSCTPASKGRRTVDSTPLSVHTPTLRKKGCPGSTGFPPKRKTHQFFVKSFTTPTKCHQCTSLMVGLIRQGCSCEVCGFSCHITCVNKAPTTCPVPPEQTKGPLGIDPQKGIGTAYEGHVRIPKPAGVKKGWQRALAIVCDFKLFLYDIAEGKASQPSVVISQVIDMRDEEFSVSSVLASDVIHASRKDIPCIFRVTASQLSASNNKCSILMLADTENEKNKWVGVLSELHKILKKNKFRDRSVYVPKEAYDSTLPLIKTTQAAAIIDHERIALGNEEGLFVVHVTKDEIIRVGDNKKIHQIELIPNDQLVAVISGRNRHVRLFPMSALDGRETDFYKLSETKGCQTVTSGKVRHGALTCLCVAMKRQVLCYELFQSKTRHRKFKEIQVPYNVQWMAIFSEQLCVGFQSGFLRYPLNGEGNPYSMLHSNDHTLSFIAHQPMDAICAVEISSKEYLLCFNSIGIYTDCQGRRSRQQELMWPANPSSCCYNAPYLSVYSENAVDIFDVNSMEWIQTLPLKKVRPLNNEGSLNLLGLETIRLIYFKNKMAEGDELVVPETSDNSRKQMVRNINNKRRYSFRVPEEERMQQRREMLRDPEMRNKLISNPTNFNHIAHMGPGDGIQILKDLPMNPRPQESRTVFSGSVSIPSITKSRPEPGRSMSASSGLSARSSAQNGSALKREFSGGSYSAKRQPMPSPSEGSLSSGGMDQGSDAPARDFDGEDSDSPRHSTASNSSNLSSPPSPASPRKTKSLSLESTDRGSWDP
SMILES,residual activity [1] [%],residual activity [2] [%],residual activity [3] [%],residual activity [4] [%],residual activity [5] [%],residual activity [6] [%],residual activity [7] [%],residual activity [8] [%],residual activity [9] [%],residual activity [10] [%],residual activity [11] [%],residual activity [12] [%],residual activity [13] [%],residual activity [14] [%],residual activity [15] [%],residual activity [16] [%],residual activity [17] [%],residual activity [18] [%],residual activity [19] [%],residual activity [20] [%]
CN(C)c1ccc(/C=C2\C(=O)Nc3ccccc32)cc1,93,94,83,49,114,73,49,26,82,30,97,91,91,84,77,56,39,16,113,105
N#Cc1cnc2cnc(NCc3cccnc3)cc2c1Nc1ccc(F)c(Cl)c1,64,,-1,-1,91,91,2,0,93,90,10,7,83,74,69,46,99,99,14,9
Cc1cncc2cccc(S(=O)(=O)N3CCCN(C(=O)CN)C[C@H]3C)c12,87,,73,43,,,74,24,91,72,,,82,,94,99,86,62,98,99
COc1cc2ncnc(Nc3ccc(NC(=O)c4ccccc4)cc3)c2cc1OC,98,93,105,95,,,77,50,,92,,97,92,74,77,96,72,22,105,
O=C1NC(=O)/C(=C/c2ccc3c(c2)OC(F)(F)O3)S1,87,81,100,76,114,109,114,82,85,73,72,93,96,99,77,72,96,99,112,104
Cc1cc(Nc2nc(-c3ccccc3)nc3ccccc23)n[nH]1,,,66,26,,67,46,7,61,14,101,71,72,58,55,9,4,1,122,110
COc1cc2ncc(-c3ccccc3)nc2cc1OC,80,,90,80,,,69,60,92,62,92,92,90,90,78,86,94,60,,93
Nc1ccc2ncnc(NCCc3ccc(Oc4ccccc4)cc3)c2c1,106,105,87,62,99,101,63,40,101,82,90,82,73,96,104,64,,80,131,124
Cc1cccc(-c2[nH]c(C(C)(C)C)nc2-c2ccc3c(c2)OCO3)n1,96,,85,77,,96,75,103,101,90,70,39,107,83,84,90,99,,,
Nc1cccc(-c2cc3c(Oc4cccc(O)c4)ncnc3[nH]2)c1,82,,51,11,94,102,73,29,41,7,74,20,80,70,85,25,7,1,123,
N#CCCc1ccc2c(c1)-c1[nH]c3ccc([N+](=O)[O-])cc3c1CC(=O)N2,39,49,30,9,,,69,52,38,17,,,,,,,7,2,35,19
CC(=O)c1ccc(N2CCOCC2)cc1O,,111,93,91,102,,90,100,108,88,75,91,104,96,83,85,89,97,105,92
c1ccc(-c2n[nH]cc2-c2ccnc3ccccc23)nc1,109,125,93,81,,,97,82,72,27,75,48,,87,77,97,100,103,102,100
CC(C)n1cnc2/c(=N/c3cccc(Cl)c3)nc(NCCO)[nH]c21,92,116,50,26,81,91,56,16,98,69,73,49,80,93,90,30,11,1,108,98
CN(C)CCCn1cc(C2=C(c3c[nH]c4ccccc34)C(=O)NC2=O)c2ccccc21,73,109,65,25,109,52,41,13,84,47,,,79,,20,7,58,13,115,76
